This note sets out measurements from PubChem BioAssay (NCATS).

The target in assay [1] is Lysosomal acid glucosylceramidase (Homo sapiens) (UniProt P04062). In words: Glucocerebrosidase-p2 (AID 348; in the data active = potency below about 10 µM; note: potency is the fitted concentration of half-maximal effect). Conditions: purified GBA, blue fluorogenic substrate, 40 min. The procedure, abridged:
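Compounds titrated from 0.6 nM upwards against 0.2 nM enzyme in pH 5.9 citric acid/KH2PO4, taurocholate, tween-20; blue fluorogenic substrate 80 uM, 40 min room temperature, stopped and read Ex 365/Em 440 for AC50.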

A short description of assay [2]: NFAT Signaling Pathway (AID 444; active = well fitted curve in either direction with a large enough effect, not every such curve was filed as active;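 note: carbachol stimulus at about its EC50 of 1 µM final; % is set by controls: 0 for no effect and ±100 for the full control effect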). The following applies: Jurkat NFAT-bla M1, carbachol, beta-lactamase ratio, 5 h; at 7.69 µM (top of the series) unless noted. The procedure, abridged:
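Jurkat cells with NFAT-driven β-lactamase reporter and co-expressed M1 receptor, stimulated with carbachol (final 1 uM, ~EC50), compound titration, 5 h at 37 °C. CCF4 loaded 1 h at RT; 460/530 nm ratio gave %activity and AC50.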

Assay [3] can be described thus: Stat Signaling Pathway (AID 446; active = well fitted curve in either direction with a large enough effect, not every such curve was filed as active;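 note: ME-180 cervical cancer cells given 40 pM IL-6 alongside compound; SIE-controlled beta-lactamase reporter measured as 460/530 nm FRET emission ratio; % is set by controls: 0 for no effect and ±100 for the full control effect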). Conditions: ME-180 SIE beta-lactamase reporter, IL-6 stimulated, 5 h; at 7.69 µM (top of the series) unless noted. The procedure, abridged: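 Screening format detects activators and inhibitors alike: ME-180 SIE-bla cells stimulated at 40 pM IL-6 for 5 hrs with compound, then dual-emission beta-lactamase read at 405 nm excitation.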

The target in assay [4] is Glucocorticoid receptor (Homo sapiens) (UniProt P04150). Put plainly: GR-GFP Redistribution (AID 450;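 active = compounds whose dose series gives a full or clear partial fitted curve of increased nuclear translocation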; note: potency is the fitted concentration of half-maximal effect). Conditions: U2OS GR-GFP nuclear translocation, laser cytometry, 2 h.
Sequence of Glucocorticoid receptor (Homo sapiens) (P04150 whole entry, looked up, the tested form may be a part): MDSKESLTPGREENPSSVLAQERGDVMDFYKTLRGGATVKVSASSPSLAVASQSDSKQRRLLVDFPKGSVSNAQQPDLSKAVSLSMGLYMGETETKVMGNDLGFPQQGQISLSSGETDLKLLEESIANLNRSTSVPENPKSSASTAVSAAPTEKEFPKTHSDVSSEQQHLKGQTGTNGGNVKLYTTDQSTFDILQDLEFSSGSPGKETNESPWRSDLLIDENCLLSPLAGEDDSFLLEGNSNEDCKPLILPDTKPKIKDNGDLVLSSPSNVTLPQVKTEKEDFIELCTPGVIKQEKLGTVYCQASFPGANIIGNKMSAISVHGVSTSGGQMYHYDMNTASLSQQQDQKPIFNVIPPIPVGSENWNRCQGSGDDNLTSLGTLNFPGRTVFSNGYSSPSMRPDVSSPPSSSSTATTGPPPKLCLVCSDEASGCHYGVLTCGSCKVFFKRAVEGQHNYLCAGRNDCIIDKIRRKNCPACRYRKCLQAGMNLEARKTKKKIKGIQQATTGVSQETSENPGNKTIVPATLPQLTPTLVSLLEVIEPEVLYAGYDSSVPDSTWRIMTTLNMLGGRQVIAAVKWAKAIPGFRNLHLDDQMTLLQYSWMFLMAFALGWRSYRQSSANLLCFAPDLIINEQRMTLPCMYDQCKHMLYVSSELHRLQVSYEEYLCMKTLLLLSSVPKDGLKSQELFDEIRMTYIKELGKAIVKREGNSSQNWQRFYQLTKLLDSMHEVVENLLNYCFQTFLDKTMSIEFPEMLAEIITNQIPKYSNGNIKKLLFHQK
Assay [5] shares this target. In words: GR-EFC Redistribution (AID 451; calls by dose curve; note: potency is the fitted concentration of half-maximal effect). Conditions: CHO-K1 GR-EFC translocation, beta-gal luminescence, 2 h. The procedure, abridged: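 CHO-K1 cells expressing nuclear EA and GR-ED fragments of b-gal; compounds titrated up to 46 uM final, 2 h at 37 C. GR nuclear translocation read as complemented b-gal luminescence after 1 h RT detection.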
The target of assay [6] is Mitogen-activated protein kinase 10 (Mus musculus) (UniProt Q61831). In words: JNK3 AlphaScreen Assay (AID 530; active = well fitted curve in either direction with a large enough effect, not every such curve was filed as active;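 note: kinase came from lysate of stimulated human HepG2 cells; signal reports phosphorylation of biotinylated GST-cJun 1-79 at Ser73 with 10 µM ATP; % is set by controls: 0 for no effect and ±100 for the full control effect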). Conditions: JNK3 lysate, c-Jun phosphorylation; series mostly up to 57.1 µM. The procedure, abridged: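 Pre-activated (IL-1β/TNFα) JNK3 in HepG2 lysates phosphorylates biotin-GST-cJun(1-79), 10 uM ATP; anti-phospho-cJun(Ser73) AlphaScreen read at room temperature, pH 7.6 Tris buffer. Compounds pre-incubated 15 min as titrations.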
(In general: Alpha assays give light when donor and acceptor beads are brought close together.)

Assay [7] deals with 3',5'-cyclic-AMP phosphodiesterase 4B (Homo sapiens) (UniProt Q07343). Put plainly: qHTS Assay for Inhibitors of PDE-IV (AID 607; active = well fitted activation curve with a large enough effect in the main read-out, with a control signal flat, not every such curve was filed as active; note: % of control where 0% means no effect). Conditions: HEK293 ACTOne CNG channel cells, membrane potential fluorescence; series mostly up to 22.9 µM. The procedure, abridged: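 The readout is membrane depolarisation from a cAMP-sensing CNG channel, detected with a potential dye at ex 535/em 590. Cells were HEK293-derived (endogenous PDE-IV) at 1000 cells/well, titrated up to 22.9 uM final.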
Sequence of 3',5'-cyclic-AMP phosphodiesterase 4B (Homo sapiens) (Q07343 whole entry, looked up): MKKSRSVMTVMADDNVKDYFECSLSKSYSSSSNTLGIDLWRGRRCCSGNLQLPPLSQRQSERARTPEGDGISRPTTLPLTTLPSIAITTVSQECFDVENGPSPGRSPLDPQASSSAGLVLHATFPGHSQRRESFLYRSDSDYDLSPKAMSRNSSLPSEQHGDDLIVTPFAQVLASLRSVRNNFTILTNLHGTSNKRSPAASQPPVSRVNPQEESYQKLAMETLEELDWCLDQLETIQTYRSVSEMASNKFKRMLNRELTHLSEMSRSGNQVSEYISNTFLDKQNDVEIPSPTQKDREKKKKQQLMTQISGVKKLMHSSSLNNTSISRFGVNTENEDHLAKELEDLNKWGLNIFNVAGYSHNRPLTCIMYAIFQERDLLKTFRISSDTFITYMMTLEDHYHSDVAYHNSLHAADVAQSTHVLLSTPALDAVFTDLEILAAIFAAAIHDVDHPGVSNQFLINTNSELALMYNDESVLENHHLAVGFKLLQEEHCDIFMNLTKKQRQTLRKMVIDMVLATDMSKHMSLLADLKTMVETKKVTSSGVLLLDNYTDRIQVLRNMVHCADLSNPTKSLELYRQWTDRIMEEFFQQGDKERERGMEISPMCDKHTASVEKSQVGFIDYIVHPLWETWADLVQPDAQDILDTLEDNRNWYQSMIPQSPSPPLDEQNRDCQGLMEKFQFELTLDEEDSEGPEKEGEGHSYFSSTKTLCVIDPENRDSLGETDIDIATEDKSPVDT
(In general: Quantitative high-throughput screening tests each substance at several concentrations.)

Assay [8] has as its target Cytochrome P450 3A4 (Homo sapiens) (UniProt P08684). In words: qHTS Assay for Activators of Cytochrome P450 3A4 (AID 885). Note: nearly all actives have a fitted effect of over 65% in size. Conditions: recombinant CYP3A4, Luciferin-PPXE luminescence, 60 min; series mostly up to 57.1 µM. A digest of the protocol: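 Steps: enzyme/substrate mix dispensed; compound added, 10 min RT; NADPH regeneration solution added, 60 min RT; luciferin detection buffer stops reaction; 20 min later luminescence measured.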

Assay [9] concerns the target Dual specificity protein kinase CLK4 (Homo sapiens) (UniProt Q9HAZ1). Put plainly: qHTS Assay for Inhibitors of CDC-like Kinase 4 (Kinase-Glo Assay) (AID 1770). Note: nearly all actives have a fitted effect of over 65% in size. Note: potency is the fitted concentration of half-maximal effect. Conditions: recombinant Clk4, Kinase-Glo ATP depletion luminescence; series mostly up to 66.7 µM. The procedure, abridged:
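Readout: Kinase-Glo luminescence from ATP left after a 4.5 h room-temperature reaction of 25 nM Clk4 with 100 uM RS peptide and 1 uM ATP (final). Buffer: 25 mM Tris pH 7.5, 10 mM MgCl2.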

The target is the same in assay [10]. Put plainly: qHTS Assay for Inhibitors of CDC-like Kinase 4 (ADP-Glo Assay) (AID 1771). Note: nearly all actives have a fitted effect of over 70% in size. Note: potency is the fitted concentration of half-maximal effect. The following applies: recombinant CLK4, ADP-Glo luminescence; series mostly up to 80 µM. The procedure, abridged:
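25 nM Clk4 with 100 uM RS repeat peptide and 1 uM ATP (final) in buffer with 2 mM MgCl2, 0.5 mM EGTA, 2.5 mM DTT, 0.01% Triton X-100; 1 h at room temperature; ADP-Glo luminescence for ADP formed.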

Assay [11] has the same target. Put plainly: qHTS Assay for Inhibitors of CDC-like Kinase 4 (ADP-FP Assay) (AID 1795). Note: nearly all actives have a fitted effect of over 60% in size. Note: potency is the fitted concentration of half-maximal effect. Conditions: Transcreener ADP fluorescence polarization; series mostly up to 50 µM. A digest of the protocol:
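FP readout: Orange Transcreener ADP2 tracer (4 nM) plus ADP antibody, read after 30 min at room temperature. Kinase step: 6.25 nM Clk4, 100 uM RS peptide, 1 uM ATP, pH 7.5, 1 h.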

Assay [12] deals with Ubiquitin carboxyl-terminal hydrolase 1 (Homo sapiens) (UniProt O94782). Put plainly: Inhibitors of USP1/UAF1: Pilot qHTS (AID 504865).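 Note: rhodamine fluorescence freed from ubiquitin-rhodamine substrate followed over time; top concentration of the series differs between compounds; % is set by controls: 0 for no effect and ±100 for the full control effect; nearly all actives have a fitted effect of over 35% in size.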 The following applies: purified USP1/UAF1, Ub-rhodamine cleavage fluorescence; series mostly up to 54.9 µM. The procedure, abridged: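 1nM USP1/UAF1 + cpd, 15 min RT; start w/ Ub-Rho 150nM final; kinetic FL 480/540 nm, 6 reads q60 s. Buffer 50mM HEPES pH 7.8, 0.5mM EDTA, 1mM TCEP, 0.01% Tween-20, 0.1 mg/ml BSA.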
Sequence of Ubiquitin carboxyl-terminal hydrolase 1 (Homo sapiens) (O94782 whole entry, looked up): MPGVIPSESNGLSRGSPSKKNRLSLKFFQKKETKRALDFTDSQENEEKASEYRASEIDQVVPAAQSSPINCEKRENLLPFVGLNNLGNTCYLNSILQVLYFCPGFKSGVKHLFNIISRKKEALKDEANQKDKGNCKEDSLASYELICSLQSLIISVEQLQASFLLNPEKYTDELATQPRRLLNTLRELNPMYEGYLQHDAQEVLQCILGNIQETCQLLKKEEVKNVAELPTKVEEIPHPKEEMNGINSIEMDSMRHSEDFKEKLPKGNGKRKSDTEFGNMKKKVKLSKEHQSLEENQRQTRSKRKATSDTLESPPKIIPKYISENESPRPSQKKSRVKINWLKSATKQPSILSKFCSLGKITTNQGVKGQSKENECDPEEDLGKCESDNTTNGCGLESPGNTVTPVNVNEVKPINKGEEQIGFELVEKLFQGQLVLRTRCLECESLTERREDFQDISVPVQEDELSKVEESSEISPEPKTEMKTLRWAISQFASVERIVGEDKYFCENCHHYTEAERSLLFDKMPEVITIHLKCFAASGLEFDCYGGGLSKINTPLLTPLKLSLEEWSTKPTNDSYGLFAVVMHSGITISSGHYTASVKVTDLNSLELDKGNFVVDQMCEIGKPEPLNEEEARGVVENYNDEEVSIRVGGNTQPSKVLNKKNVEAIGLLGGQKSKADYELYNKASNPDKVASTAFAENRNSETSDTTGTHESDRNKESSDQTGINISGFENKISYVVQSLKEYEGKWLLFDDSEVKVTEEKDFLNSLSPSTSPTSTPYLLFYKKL

Assay [13] in a line: Primary qHTS for small molecule stabilizers of the endoplasmic reticulum resident proteome: Secreted ER Calcium Modulated Protein (SERCaMP) assay (AID 1508630). Note: % is set by controls: 0 for no effect and ±100 for the full control effect. Conditions: SH-SY5Y GLuc-SERCaMP (Gaussia luciferase released on ER calcium loss) secretion, thapsigargin, luminescence; series mostly up to 38.4 µM. The procedure, abridged:
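GLuc-SERCaMP-expressing SH-SY5Y cells, pretreated 16 h with compound, are challenged with thapsigargin to empty ER calcium stores; after 4 h, coelenterazine is added directly to the medium and luminescence is imaged.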

In assay [14] the target is Cytochrome P450 1A2 (Homo sapiens) (UniProt P05177). Put plainly: p450-cyp1a2 (AID 410; calls by dose curve; note: potency is the fitted concentration of half-maximal effect). Conditions: recombinant CYP1A2, luciferin-ME demethylation, luminescence; series mostly up to 57 µM. The procedure, abridged: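 20nM CYP1A2 with 100uM Luciferin-ME (at Km) in 100mM KPO4; compound preincubated 10 min, NADPH regeneration added, 60 min at room temperature. Luciferin quantified by luminescence after detection reagent; normalized to 57 uM furafylline.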
Sequence of Cytochrome P450 1A2 (Homo sapiens) (P05177 whole entry, looked up): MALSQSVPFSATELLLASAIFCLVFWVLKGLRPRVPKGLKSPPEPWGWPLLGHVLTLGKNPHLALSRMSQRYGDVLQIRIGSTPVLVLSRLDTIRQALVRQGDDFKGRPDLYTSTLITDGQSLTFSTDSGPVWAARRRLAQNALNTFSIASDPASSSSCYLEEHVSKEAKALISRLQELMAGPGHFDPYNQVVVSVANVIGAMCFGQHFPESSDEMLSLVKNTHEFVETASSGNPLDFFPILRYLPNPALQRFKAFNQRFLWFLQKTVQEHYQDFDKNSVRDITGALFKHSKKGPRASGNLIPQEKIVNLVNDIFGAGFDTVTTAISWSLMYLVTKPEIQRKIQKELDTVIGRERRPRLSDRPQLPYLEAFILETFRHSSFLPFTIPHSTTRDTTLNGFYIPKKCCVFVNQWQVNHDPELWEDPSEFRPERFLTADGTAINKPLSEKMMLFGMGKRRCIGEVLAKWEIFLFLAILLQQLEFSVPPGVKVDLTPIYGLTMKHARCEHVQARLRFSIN

Assay [15] is described as follows: qHTS Assay for Identification of Small Molecule Agonists for Hypoxia Response Element Signaling Pathway (AID 914; active = well fitted activation curve with a large enough effect in the signal ratio, with a control signal flat, not every such curve was filed as active; the % refers to the signal ratio; note: potency is the fitted concentration of half-maximal effect; for activation: % of control where 0% means no effect). The following applies: ME-180 (cervical carcinoma) HRE-bla reporter, beta-lactamase ratio, CoCl2, 17 h; activation: hits give high values. A digest of the protocol:
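ME-180 cells carrying an HRE-driven beta-lactamase reporter were treated with compounds in a titration series plus an EC50 level of CoCl2 for 17 h at 37 degrees Celsius; CCF4 readout as the 460nm/530nm ratio gave AC50 values.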

For assay [16], the target named is Cytochrome P450 3A4 (Homo sapiens) (UniProt P08684). Put plainly: qHTS Assay for Inhibitors and Substrates of Cytochrome P450 3A4 (AID 884). Note: potency is the fitted concentration of half-maximal effect; nearly all actives have a fitted effect of over 50% in size. Conditions: recombinant CYP3A4, Luciferin-PPXE luminescence; series mostly up to 57.1 µM. The procedure, abridged: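 20 nM human CYP3A4 with 25 uM Luciferin-PPXE (at KM) in 200 mM KPO4, preincubated 10 min with compound; NADPH regeneration started a 60 min RT reaction. Luciferin detected by luminescence, normalized to 57 uM ketoconazole as full inhibition.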
Sequence of Cytochrome P450 3A4 (Homo sapiens) (P08684 whole entry, looked up): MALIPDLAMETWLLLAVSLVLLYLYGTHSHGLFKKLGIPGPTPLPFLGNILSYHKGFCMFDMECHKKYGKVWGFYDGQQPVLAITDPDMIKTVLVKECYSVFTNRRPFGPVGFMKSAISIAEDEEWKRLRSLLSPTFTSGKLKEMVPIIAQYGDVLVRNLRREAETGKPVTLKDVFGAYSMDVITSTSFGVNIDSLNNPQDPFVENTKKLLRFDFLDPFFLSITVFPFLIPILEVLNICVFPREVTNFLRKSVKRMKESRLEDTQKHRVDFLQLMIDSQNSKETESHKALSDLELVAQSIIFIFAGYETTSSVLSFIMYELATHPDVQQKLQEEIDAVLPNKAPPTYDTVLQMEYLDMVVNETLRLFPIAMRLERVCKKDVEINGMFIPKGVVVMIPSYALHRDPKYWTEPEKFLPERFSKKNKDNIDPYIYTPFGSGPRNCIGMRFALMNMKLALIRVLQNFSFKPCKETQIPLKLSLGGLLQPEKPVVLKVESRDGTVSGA

Unmarked numbers belong to inactive results. Results filed as inconclusive are left out. The source made the active and inactive calls. Unless noted, calls come from the whole dose curve; as a rule, active = well fitted curve in the direction sought with a large enough effect; inconclusive = small, poorly fitted or top-dose-only effect, or another doubt; inactive = no such curve, though single readings can be large; an effect the other way counts as inactive or inconclusive.

Sequence of Lysosomal acid glucosylceramidase (Homo sapiens) (P04062 whole entry, looked up): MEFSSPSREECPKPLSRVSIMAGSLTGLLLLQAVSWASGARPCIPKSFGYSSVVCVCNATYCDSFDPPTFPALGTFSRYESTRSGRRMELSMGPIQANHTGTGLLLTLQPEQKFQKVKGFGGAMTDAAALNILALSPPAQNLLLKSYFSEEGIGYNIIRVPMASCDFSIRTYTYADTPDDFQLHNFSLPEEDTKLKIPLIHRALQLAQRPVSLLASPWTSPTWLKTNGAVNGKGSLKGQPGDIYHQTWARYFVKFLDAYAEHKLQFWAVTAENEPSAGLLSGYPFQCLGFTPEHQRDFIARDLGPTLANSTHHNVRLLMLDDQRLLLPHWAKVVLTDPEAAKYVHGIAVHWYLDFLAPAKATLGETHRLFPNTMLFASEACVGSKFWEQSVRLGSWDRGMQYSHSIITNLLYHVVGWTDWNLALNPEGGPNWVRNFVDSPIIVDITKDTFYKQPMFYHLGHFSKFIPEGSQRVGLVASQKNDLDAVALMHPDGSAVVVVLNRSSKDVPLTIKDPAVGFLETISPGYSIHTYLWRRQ
Sequence of Dual specificity protein kinase CLK4 (Homo sapiens) (Q9HAZ1 whole entry, looked up): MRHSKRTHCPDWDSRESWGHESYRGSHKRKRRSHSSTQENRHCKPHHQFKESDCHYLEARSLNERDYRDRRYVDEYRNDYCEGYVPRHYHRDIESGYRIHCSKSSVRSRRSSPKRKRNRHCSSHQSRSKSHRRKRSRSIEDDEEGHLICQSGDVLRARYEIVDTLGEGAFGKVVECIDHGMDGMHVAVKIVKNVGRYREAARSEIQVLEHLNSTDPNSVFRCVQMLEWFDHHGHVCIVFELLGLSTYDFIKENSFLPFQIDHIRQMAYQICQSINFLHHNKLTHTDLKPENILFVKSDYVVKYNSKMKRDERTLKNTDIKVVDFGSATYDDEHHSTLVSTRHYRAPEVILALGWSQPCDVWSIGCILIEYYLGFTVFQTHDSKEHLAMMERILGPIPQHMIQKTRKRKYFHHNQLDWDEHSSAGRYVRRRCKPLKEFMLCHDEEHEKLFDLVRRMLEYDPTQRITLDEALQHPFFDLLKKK

As to `O=c1c(-c2ccc(F)cc2)nc2cnc(Oc3cccc(Cl)c3)nc2n1C[C@H]1CCCO1`, the Potency in assay [1] was more than 11.4 µM; in assay [4] it was more than 9.22 µM; in assay [5], more than 46 µM. Besides, the activity change, negative = inhibition in [2] is -18.3%. Besides, in assay [3], the activity, negative = inhibition is -26%. Moreover, the Potency result in assay [6], in [7], in assay [8], in assay [9], in [10] and in assay [11] was “inactive” in each case. Besides, the Potency entry in assay [12] was “inactive”. The result in assay [13] was inactive.

`Cn1cc(-c2nc3cncnc3n(Cc3ccccc3Cl)c2=O)c2ccccc21`: the Potency in [1] was more than 11.4 µM; in assay [14], 3.16 µM (active); in [4], more than 9.22 µM; in [5], more than 46 µM. For the same compound, the activity change, negative = inhibition in [2] is 3.77%. Also, the Potency result in assay [7], in assay [8], in assay [9], in [10], in [11] and in assay [12] was “inactive” throughout. Besides, the activation in [15] is 15.7%. In addition, in [13], the result was inactive.

With `CS(=O)(=O)Nc1cccc(-c2ccc3ncnc(NCc4cccs4)c3c2)c1`, the Potency in [1] was more than 11.4 µM; in assay [14], 0.0794 µM (active); in [4], more than 46 µM; in assay [5], more than 46 µM; in [16], 3.16 µM (active); in assay [9] it was 7.94 µM (active). Moreover, the Potency in [10] is 7.94 µM (active); in assay [11], 5.01 µM (active). Further, the activity, negative = inhibition in assay [3] was -2.34%. The Potency entry in assay [6], in [8] and in [12] was “inactive” throughout. Also, the result in [13] was inactive.

With `COc1cccc(Nc2ncc3nc(CCc4ccccc4)c(=O)n(Cc4cccs4)c3n2)c1`, the Potency in assay [1] is more than 11.4 µM; in assay [14] it was 3.16 µM (active); in assay [4] it was more than 9.22 µM; in [5] it was more than 46 µM. For the same compound, the activity, negative = inhibition in [3] is -28.9%. Further, the Potency entry in assay [6], in assay [7], in assay [8], in assay [9], in assay [10] and in assay [11] was “inactive” throughout. For the same compound, the Potency result in assay [12] was “inactive”. In addition, the outcome in assay [13] was inactive.

Consider `O=c1c(-c2ccc(F)cc2)nc2cnc(N3CCOCC3)nc2n1Cc1ccc(F)cc1`, for which the Potency in [1] was more than 11.4 µM; in assay [14] it was 20 µM (active); in assay [4], more than 9.22 µM; in assay [5] it was more than 46 µM; in assay [15], 0.398 µM (active). In assay [3], the activity, negative = inhibition is 105% [activator] (active). For the same compound, the Potency entry in [6], in [7], in assay [9], in assay [10], in assay [11] and in assay [12] was “inactive” in each case. In addition, the outcome in assay [13] was inactive.

On to `CCNc1ncc2nc(-c3ccc(F)cc3)c(=O)n(-c3ccccc3)c2n1`, for which the Potency in assay [1] is more than 11.4 µM; in [14], 0.398 µM (active); in [4], more than 9.22 µM; in assay [5], more than 46 µM; in assay [15], 3.16 µM (active). Moreover, the Potency entry in [6], in assay [9], in assay [10], in assay [11] and in [12] was “inactive” each time. Moreover, the outcome in assay [13] was inactive.

For `COc1ccc(-n2c(=O)c(-c3cc(F)cc(F)c3)nc3cnc(N4CCOCC4)nc32)cc1`, the Potency in assay [1] was more than 11.4 µM; in [14], 15.8 µM (active); in assay [4] it was more than 9.22 µM; in [5], more than 46 µM; in assay [15], 1.58 µM (active). Besides, the Potency result in [6], in assay [7], in assay [8], in assay [9], in assay [10] and in assay [11] was “inactive” in each case. Moreover, the Potency entry in assay [12] was “inactive”. The outcome in assay [13] was inactive.
